The source made the active and inactive calls.
Assays:
[1] = binders of probe aFSTL3 on microarray, primary screen, stem cell growth factor project, biochemical, small-molecule microarray, fluorescence 635/667 (AID 1064); conditions: higher = more signal;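 also: measures binding of the biotinylated anti-FSTL3 antibody to printed compounds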
[2] = binders from COS7 lysate, DM2A8 probe, primary screen, torsin A project, cell lysate, small-molecule microarray, fluorescence 635/667 (AID 1065); conditions: higher = more signal, COS7 lysate expressing mutant human TOR1A
[3] = binders of probe aFGF2 on microarray, primary screen, stem cell growth factor project, biochemical, small-molecule microarray, fluorescence 635/667 (AID 1067); conditions: higher = more signal;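 also: measures binding of biotinylated aFGF2 protein to printed compounds on slides; z-score merges feature fluorescence and signal-to-noise across triplicate slides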
[4] = binders of probe aFGF10 on microarray, primary screen, stem cell growth factor project, biochemical, small-molecule microarray, fluorescence 635/667 (AID 1071); conditions: higher = more signal;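 also: score merges 667 nm spot intensity and signal to noise from triplicate slides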
[5] = target: Neurogenic locus notch homolog protein 2 (Homo sapiens) (UniProt Q04721); assay: Notch2 binders on small-molecule microarrays, primary screen, biochemical, small-molecule microarray, 635 nm fluorescence, stem cell growth factors (AID 1073); conditions: Notch2 binding, higher = more signal
[6] = target: Pro-neuregulin-1, membrane-bound isoform (Homo sapiens) (UniProt Q02297); assay: NRG1 binders on small-molecule microarrays, primary screen, psychiatric disease protein project, biochemical, small-molecule microarray, fluorescence 635/667 (AID 1075); conditions: NRG1 binding, 635 nm fluorescence, higher = more signal;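 also: score combines 667 nm spot fluorescence with signal to noise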
[7] = tested on: Neuregulin-1 EGF-like domain; assay: binders of neuregulin-1 EGF-like domain, primary screen, biochemical, small-molecule microarray, 635 nm fluorescence (AID 1081); conditions: small-molecule microarray binding, higher = more signal;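 also: binding of the protein to compounds printed on small-molecule microarray slides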
[8] = FRG1 promoter luciferase signal modulators, primary screen, FRG1 inhibition for FSHD, cell-based, C2C12 myotubes, firefly/Renilla luciferase, luminescence (AID 1084); conditions: higher = more signal, called active from +8 up or from −8 down
[9] = binders of probe aFST on microarray, primary screen, stem cell growth factor project, biochemical, small-molecule microarray, fluorescence 635/667 (AID 1086); conditions: higher = more signal;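 also: score merges 667 nm fluorescence with signal-to-noise of each printed compound spot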
[10] = binders of probe aHhip on microarray, primary screen, stem cell growth factor project, biochemical, small-molecule microarray, fluorescence 635/667 (AID 1087); conditions: higher = more signal;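 also: score merges spot fluorescence at 667nm with spot signal to noise ratio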
[11] = tested on: PRMT1 (protein arginine N-methyltransferase 1); assay: PRMT1 binders on small-molecule microarrays, primary screen, biochemical, small-molecule microarray, 635 nm fluorescence (AID 1088); conditions: small-molecule microarray binding, higher = more signal;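 also: binding of Prmt1 protein to compounds spotted on small-molecule microarray slides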
[12] = yeast growth modulation, basal conditions, primary screen, YJM789 clinical isolate, OD600, 24 h (AID 1089);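 also: growth of clinical yeast isolate S. cerevisiae YJM 789 seeded 1000 cells per well; test concentration not given here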; conditions: S. cerevisiae YJM789 growth, higher = more signal, called active from +8 up or from −8 down
[13] = fission yeast growth modulation, primary screen, strain 972, OD600, 24 h, no modulator (AID 1090);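 also: basal condition with compound alone and no growth modifier present; test concentration not given here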; conditions: S. pombe 972 growth, higher = more signal, called active from +8 up or from −8 down
[14] = S. cerevisiae growth modulation with rapamycin, primary screen, strain BY4716, OD600, 96 h (AID 1091); conditions: higher = more signal, called active from +8 up or from −8 down; also: test concentration not given here
[15] = target: Torsin-1A-interacting protein 2 (Homo sapiens) (UniProt Q8NFQ8); assay: LULL1 binders on small-molecule microarray, primary screen, cell lysate, human LULL1 lysate, 635/667 nm fluorescence (AID 1092); conditions: hLULL1 lysate binding, 635 nm fluorescence, higher = more signal;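 also: probe is lysate of COS7 cells overexpressing human LULL1; score merges per-feature 667 nm fluorescence with signal-to-noise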
[16] = E. coli growth modulation, two-sided OD650, primary screen, E. coli filamentation project, strain DRC41, 24 h (AID 1093); conditions: OD650, 24 h, higher = more signal, called active from +8 up or from −8 down;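 also: MC1000 strain lacking acrAB efflux and sulA so SOS filamentation is blocked; test concentration not given here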
[17] = small-molecule microarray binders of probe aLefty2, primary screen, biochemical, biotinylated probe, 635/667 nm fluorescence (AID 1094); conditions: higher = more signal;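 also: score merges spot fluorescence near 667 nm with spot signal-to-noise ratio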
[18] = tested on: Noggin (protein binding on small-molecule microarray); assay: Noggin binders on small-molecule microarray, primary screen, biochemical, 635/667 nm fluorescence (AID 1095); conditions: 635 nm fluorescence, higher = more signal;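 also: score merges 667 nm feature fluorescence with signal to noise over triplicate slides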
[19] = target: Neurogenic locus notch homolog protein 3 (Homo sapiens) (UniProt Q9UM47); assay: NOTCH3 binders on small-molecule microarray, primary screen, biochemical, 635/667 nm fluorescence (AID 1096); conditions: NOTCH3 binding, 635 nm fluorescence, higher = more signal
[20] = small-molecule microarray binders of probe aEGFR, primary screen, biochemical, biotinylated probe, 635/667 nm fluorescence (AID 1097); conditions: higher = more signal;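 also: probe is a biotinylated anti-EGFR antibody binding compounds printed on slides; score combines fluorescence near 667 nm and signal to noise of each spot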

Sequence of Neurogenic locus notch homolog protein 3 (Homo sapiens) (Q9UM47 whole entry, looked up): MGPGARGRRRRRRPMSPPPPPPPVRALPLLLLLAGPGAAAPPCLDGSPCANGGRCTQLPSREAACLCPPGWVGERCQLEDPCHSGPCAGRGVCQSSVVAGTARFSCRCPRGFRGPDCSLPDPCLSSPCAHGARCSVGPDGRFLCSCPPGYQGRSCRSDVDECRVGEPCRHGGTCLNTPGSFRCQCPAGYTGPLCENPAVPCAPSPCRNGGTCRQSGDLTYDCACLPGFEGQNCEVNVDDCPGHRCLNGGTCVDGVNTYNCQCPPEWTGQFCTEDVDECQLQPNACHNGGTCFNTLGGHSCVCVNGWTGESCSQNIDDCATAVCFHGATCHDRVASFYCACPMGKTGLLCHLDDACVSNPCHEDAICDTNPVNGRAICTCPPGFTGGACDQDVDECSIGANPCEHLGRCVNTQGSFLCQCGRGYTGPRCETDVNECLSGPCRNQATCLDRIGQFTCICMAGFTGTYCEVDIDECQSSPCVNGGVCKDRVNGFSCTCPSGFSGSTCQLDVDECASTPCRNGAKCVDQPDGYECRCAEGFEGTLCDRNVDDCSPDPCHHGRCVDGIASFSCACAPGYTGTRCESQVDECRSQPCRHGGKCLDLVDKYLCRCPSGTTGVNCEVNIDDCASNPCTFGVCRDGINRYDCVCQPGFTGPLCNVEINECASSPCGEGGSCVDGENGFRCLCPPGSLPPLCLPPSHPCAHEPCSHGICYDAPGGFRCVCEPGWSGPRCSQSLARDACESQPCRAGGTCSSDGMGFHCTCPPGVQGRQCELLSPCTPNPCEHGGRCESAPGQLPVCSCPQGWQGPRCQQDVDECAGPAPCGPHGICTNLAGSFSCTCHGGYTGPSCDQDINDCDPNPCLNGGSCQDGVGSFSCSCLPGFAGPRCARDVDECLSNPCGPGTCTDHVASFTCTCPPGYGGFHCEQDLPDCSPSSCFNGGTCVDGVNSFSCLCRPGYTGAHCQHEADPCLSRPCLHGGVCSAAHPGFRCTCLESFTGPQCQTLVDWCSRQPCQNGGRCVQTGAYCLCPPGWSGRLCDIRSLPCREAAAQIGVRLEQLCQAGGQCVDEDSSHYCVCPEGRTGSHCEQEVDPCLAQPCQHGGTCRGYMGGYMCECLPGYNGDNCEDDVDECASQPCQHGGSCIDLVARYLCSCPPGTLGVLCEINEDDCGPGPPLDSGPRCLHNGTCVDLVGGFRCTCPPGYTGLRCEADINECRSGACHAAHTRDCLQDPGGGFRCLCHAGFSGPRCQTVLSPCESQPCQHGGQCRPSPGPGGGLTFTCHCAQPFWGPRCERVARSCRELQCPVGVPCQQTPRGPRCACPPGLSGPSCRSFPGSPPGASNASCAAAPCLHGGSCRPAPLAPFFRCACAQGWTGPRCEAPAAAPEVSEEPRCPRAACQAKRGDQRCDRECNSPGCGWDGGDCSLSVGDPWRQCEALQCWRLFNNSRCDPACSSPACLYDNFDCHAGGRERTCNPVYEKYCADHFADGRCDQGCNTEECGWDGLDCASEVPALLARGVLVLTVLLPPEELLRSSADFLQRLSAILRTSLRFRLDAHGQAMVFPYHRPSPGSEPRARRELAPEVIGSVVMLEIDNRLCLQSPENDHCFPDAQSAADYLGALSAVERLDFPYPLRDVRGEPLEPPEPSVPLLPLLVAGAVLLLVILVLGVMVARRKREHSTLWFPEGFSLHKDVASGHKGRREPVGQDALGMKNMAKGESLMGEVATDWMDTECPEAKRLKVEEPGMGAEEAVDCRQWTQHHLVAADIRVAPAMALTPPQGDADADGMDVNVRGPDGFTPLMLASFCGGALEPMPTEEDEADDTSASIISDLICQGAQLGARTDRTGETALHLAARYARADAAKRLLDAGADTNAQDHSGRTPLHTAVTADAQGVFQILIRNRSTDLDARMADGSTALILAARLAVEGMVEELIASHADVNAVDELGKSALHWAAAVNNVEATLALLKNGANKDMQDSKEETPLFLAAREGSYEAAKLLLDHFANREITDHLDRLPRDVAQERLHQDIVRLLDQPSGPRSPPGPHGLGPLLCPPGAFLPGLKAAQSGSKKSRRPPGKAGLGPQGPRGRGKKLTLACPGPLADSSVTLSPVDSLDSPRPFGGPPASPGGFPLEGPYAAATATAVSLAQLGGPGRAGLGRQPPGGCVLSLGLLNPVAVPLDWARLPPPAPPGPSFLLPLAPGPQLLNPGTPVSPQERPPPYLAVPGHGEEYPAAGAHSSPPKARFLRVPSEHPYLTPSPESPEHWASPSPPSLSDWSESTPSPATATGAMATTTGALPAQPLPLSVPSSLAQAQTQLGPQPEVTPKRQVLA
Sequence of Neurogenic locus notch homolog protein 2 (Homo sapiens) (Q04721 whole entry, looked up, canonical isoform): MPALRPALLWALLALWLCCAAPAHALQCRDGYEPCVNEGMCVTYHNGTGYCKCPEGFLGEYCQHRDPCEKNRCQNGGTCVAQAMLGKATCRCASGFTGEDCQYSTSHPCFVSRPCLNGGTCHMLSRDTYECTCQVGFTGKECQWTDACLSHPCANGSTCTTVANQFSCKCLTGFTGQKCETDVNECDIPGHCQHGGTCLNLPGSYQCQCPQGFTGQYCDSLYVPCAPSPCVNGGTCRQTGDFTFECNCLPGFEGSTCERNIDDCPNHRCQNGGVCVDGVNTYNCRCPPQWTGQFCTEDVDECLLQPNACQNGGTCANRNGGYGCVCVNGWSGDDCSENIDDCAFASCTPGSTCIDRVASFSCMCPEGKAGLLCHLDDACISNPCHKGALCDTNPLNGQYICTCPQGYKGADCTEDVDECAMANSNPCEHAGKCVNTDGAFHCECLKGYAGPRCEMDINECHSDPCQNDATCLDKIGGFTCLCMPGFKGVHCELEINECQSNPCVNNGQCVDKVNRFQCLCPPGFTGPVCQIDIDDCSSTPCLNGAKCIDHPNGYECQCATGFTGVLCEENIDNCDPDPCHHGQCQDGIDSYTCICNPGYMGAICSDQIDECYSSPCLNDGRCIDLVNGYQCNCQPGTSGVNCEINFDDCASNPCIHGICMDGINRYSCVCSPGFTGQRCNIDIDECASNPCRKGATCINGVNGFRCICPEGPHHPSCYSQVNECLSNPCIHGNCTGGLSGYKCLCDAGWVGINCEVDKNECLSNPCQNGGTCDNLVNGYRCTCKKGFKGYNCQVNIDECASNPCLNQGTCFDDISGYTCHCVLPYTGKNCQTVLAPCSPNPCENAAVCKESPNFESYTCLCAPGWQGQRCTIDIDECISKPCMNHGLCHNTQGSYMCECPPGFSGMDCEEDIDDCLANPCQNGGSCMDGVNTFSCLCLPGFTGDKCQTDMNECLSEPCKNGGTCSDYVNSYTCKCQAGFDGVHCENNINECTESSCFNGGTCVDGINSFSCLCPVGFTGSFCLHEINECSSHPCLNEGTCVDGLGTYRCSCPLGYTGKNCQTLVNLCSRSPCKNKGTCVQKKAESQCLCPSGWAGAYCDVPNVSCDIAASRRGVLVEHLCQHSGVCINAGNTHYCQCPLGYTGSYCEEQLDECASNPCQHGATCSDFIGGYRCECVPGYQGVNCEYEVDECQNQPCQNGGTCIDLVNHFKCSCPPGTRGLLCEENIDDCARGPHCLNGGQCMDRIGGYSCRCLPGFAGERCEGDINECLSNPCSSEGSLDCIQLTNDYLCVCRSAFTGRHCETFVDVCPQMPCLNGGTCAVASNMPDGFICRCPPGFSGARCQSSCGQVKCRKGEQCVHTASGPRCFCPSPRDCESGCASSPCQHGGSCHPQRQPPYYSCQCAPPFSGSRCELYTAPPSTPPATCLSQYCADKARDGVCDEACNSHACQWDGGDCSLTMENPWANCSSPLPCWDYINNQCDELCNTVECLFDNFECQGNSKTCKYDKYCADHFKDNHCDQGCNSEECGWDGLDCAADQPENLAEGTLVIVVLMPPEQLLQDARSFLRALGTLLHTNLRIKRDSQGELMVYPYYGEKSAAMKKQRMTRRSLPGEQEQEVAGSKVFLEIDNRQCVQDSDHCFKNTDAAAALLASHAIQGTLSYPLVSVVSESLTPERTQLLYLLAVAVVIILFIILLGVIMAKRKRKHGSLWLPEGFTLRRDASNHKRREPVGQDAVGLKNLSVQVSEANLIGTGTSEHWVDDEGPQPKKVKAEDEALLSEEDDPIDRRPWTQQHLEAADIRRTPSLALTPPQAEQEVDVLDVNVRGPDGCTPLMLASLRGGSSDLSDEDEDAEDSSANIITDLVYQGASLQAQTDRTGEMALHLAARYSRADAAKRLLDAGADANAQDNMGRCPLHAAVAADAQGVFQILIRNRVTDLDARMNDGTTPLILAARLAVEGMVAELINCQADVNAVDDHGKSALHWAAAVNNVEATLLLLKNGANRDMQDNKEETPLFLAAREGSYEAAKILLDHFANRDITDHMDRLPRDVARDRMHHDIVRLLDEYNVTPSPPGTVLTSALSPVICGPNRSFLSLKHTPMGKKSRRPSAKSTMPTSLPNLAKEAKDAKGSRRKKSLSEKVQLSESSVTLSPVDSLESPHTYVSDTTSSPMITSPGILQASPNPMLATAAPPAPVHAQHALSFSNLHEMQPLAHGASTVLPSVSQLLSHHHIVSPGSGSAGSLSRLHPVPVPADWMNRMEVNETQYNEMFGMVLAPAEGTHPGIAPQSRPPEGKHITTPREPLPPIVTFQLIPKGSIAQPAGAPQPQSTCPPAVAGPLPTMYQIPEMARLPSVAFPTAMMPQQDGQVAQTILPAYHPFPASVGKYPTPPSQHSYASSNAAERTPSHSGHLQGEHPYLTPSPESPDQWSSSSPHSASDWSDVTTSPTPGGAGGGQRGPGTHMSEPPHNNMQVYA

SMILES | composite z-score [1] | composite z-score [2] | composite z-score [3] | composite z-score [4] | composite z-score [5] | composite z-score [6] | composite z-score [7] | z-score [8] | composite z-score [9] | composite z-score [10] | composite z-score [11] | z-score [12] | z-score [13] | z-score [14] | composite z-score [15] | z-score [16] | composite z-score [17] | composite z-score [18] | composite z-score [19] | composite z-score [20]
C[C@H]1NC(=O)[C@@]23C(=O)N[C@@H](Cc4ccccc4)C2[C@H](C)[C@@]2(C)O[C@H]2C3/C=C/C/C=C\CNC(=O)[C@@H]2CCCN2C1=O (stereo not given in full) | -0.468 | -0.454 | 0.0653 | 0.479 | 0.521 | 0.425 | 0.909 | 0.182 (inactive) | 0.145 | -0.132 | -0.0905 | -0.185 (inactive) | -0.769 (inactive) | -1.52 (inactive) | 0.697 | 0.1 (inactive) | -0.166 | 1.15 | 1.01 | -0.139
COc1ccc(-c2cc3c(c(-c4ccc(Oc5ccccc5)cc4)n2)[Si](C(C)C)(C(C)C)OC3)cn1 | -0.264 | -0.65 | -0.163 | 0.0106 | 0.358 | -0.264 | -0.502 | -0.211 (inactive) | 0.406 | -0.0994 | 0.483 | 1.32 (inactive) | 0.955 (inactive) | 1.88 (inactive) | -0.166 | -0.984 (inactive) | -0.119 | 0.503 | 0.342 | -0.26
O=C1O[C@@H](c2ccccc2)[C@@H](c2ccccc2)N2[C@@H](c3ccccc3OCCO)[C@]3(C(=O)Nc4ccc(C#CC5=CCCCC5)cc43)[C@@H](C(=O)N3CCCCCCC3)[C@H]12 | 3.71 | 2.23 | 0.978 | 1.14 | 1.65 | 2.07 | 1.07 | -0.27 (inactive) | 3.59 | 3.84 | 1.53 | 1.1 (inactive) | -0.354 (inactive) | 2.02 (inactive) | 4.38 | -0.641 (inactive) | 1.74 | 1.88 | 1.02 | 1.34
O=C(CS)NCCCCCCNC(=O)[C@@H]1C[C@@H]2C(=O)N[C@@H](Cc3ccccc3)C(=O)N2[C@@H]1c1cccc(OCCO)c1 | 0.0549 | 0.94 | 0.0589 | 0.956 | 1.08 | 0.659 | 1.23 | 3.09 (inactive) | 0.616 | -0.0994 | 1.54 | -0.485 (inactive) | 0.279 (inactive) | 0.211 (inactive) | 2.92 | -1.21 (inactive) | 0.0747 | 0.988 | 1.04 | 0.122
C=CCC(OC(C)=O)[C@@H]1[C@@H](N(Cc2ccc(-c3cccc(C(F)(F)F)c3)o2)C(=O)c2ccc(C)cc2)c2cc(OCCCO)ccc2N1C(=O)Cc1ccc2ccccc2c1 (stereo not given in full) | 0.0498 | -0.752 | -0.102 | 0.205 | -0.564 | -0.326 | -0.513 | -0.201 (inactive) | 0.0714 | -0.134 | 0.0457 | 0.677 (inactive) | -0.0286 (inactive) | 0.303 (inactive) | -0.0958 | 1.6 (inactive) | -0.0674 | -0.408 | -0.624 | -0.108
COc1ccc(C#Cc2ccc3c(c2)[C@]2(C(=O)N3)[C@H](c3ccccc3OCCO)N3[C@H](c4ccccc4)[C@H](c4ccccc4)OC(=O)[C@H]3[C@@H]2C(=O)Nc2nc3ccccc3s2)cc1 | -0.541 | -0.0327 | -0.0232 | 0.615 | 1.18 | 0.65 | 1.17 | 2.1 (inactive) | 0.362 | -0.0618 | 1.54 | 2.95 (inactive) | 1.47 (inactive) | 0.871 (inactive) | 1.95 | 0.0309 (inactive) | 0 | 0.785 | 1.09 | -0.0549
CCN(CC)c1ccc(N2CC=CC34O[C@@H]5C=CCCOC(=O)C5[C@H]3C(=O)N(CCCCCCO)[C@@H]4C2=O)cc1 (stereo not given in full) | -0.16 | 0.345 | -0.16 | -0.286 | -0.439 | -0.173 | 1.6 | -0.959 (inactive) | -0.581 | -0.249 | -0.171 | -2.16 (inactive) | -0.431 (inactive) | -1.74 (inactive) | 2.94 | 2.49 (inactive) | -0.192 | -0.612 | -0.619 | -0.0493
C=C(C)[C@@H]1CC=C(C(O)C2C=CC3C(=O)N(C)C(=O)C3N2Nc2ccccc2)CC1 (stereo not given in full) | 0.301 | 0.122 | -0.0216 | 0.394 | 1.27 | 0.624 | 0.928 | 0.283 (inactive) | 0.577 | 0.176 | 1.12 | 0.821 (inactive) | -0.329 (inactive) | 1.92 (inactive) | 1.16 | -1.03 (inactive) | 0.118 | 0.728 | 1.08 | 0.0044
COCCOC(=O)N1C(=O)[C@@]2(c3cc(C#CCC(C(=O)OC)C(=O)OC)ccc31)[C@H](c1ccccc1OCCO)N1[C@H](c3ccccc3)[C@H](c3ccccc3)OC(=O)[C@H]1[C@@H]2C(=O)NC[C@H](O)c1ccccc1 | -0.0494 | 0.114 | -0.117 | 0.791 | 0.961 | 1.27 | 1.15 | -0.923 (inactive) | 0.357 | 0.152 | 1.54 | 1.78 (inactive) | 2.17 (inactive) | 5.84 (inactive) | 2.32 | -0.036 (inactive) | 0.032 | 1.62 | 1.05 | 0.379
NC(=O)NCC#Cc1ccc2c(c1)[C@]1(C(=O)N2)[C@H](c2ccc(O)cc2)N2[C@H](c3ccccc3)[C@H](c3ccccc3)OC(=O)[C@H]2[C@@H]1C(=O)O | 0.741 | -0.935 | -0.176 | -0.225 | -0.897 | 1.08 | -0.224 | 0.473 (inactive) | -0.0113 | -0.457 | -0.019 | 0.801 (inactive) | -0.0898 (inactive) | 0.607 (inactive) | 0.966 | -0.504 (inactive) | -0.255 | -0.581 | -0.156 | -0.191

From PubChem BioAssay
